Experimental data: PubChem BioAssay AID602247 (The Scripps Research Institute Molecular Screening Center, 2012)
Among all 360,000 compounds or so, about 80 (0.02%) were called active. The full list was thinned out, with actives kept by preference. A number with no mark means an inactive call.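 The calls were made as follows: active = activation above the run cutoff, the mean activation of all test compounds plus 3 SD (cut at about 40% in these data); inactive = the rest.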

Assay: nonselective calcium activators in parental CHO-K1 cells, primary screen, counter-screen for M1 PAM project, cell-based, Fluo-8 calcium fluorescence, full deck, 1536-well (AID 602247);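 also: peak over basal fluorescence ratio in a 140 s read after ATP addition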
Conditions: parental CHO-K1, ATP EC20, Fluo-8 calcium fluorescence; at 3 µM; active compounds read high; 0% at ATP EC20, 100% at ATP max

Structure (SMILES) | activation
COc1ccc(C2=NOC(Cn3nc(C(=O)NCc4ccc5c(c4)OCO5)cc3-c3ccccc3)C2)cc1 (stereo not given) | 14.9%
O[C@H]1C[C@H](c2ccc(Cl)cc2)N(Cc2cccs2)C[C@@H]1n1cc(C2CC2)nn1 | 47.2% (active)
O=S(=O)(c1cccc(C(F)(F)F)c1)N1c2ccccc2-n2cccc2C1c1cccnc1 (stereo not given) | 10.8%
O[C@H]1CN(Cc2cccs2)[C@@H](c2ccc(Cl)cc2)C[C@@H]1n1cc(C2CC2)nn1 | 1.81%
O=C(Cn1cc(C(F)(F)F)ccc1=O)N/N=C/c1ccc(Cl)cc1Cl | 3.42%
Cc1ccc(C(=O)N[C@H](C(=O)N2CCN(c3ncccn3)CC2)C(C)C)cc1 | 21.1%
O=C1c2cccc3cccc(c23)C(=O)N1c1cccc(O)c1 | 12.7%
C/C(N)=C(\C#N)C(=O)NCCc1ccccn1 | 21.8%
COCCn1c(=O)[nH]c2cc(C(=O)NCc3cccnc3)ccc2c1=O | 6.89%
Cn1c(=O)oc2cc(S(=O)(=O)N3CCC(C(=O)Nc4ccc(OC(F)(F)F)cc4)CC3)ccc21 | 29.6%
CC(NC(=O)CN(C)S(=O)(=O)c1ccc(F)cc1)C1CC2CCC1C2 (stereo not given) | 9.24%
CCN1C(=NCC(C)C)N[C@@H](CCc2ccccc2)[C@H](C(=O)NCC(C)C)[C@H]1C | 8.06%
CCC1CCCCN1C(=S)Nc1ccc(SC(F)F)cc1 (stereo not given) | 3.06%
CN[C@H](C(=O)NC[C@H]1O[C@@H](n2cnc3c(N)ncnc32)[C@H](O)[C@@H]1O)[C@@H](C)OCc1ccccc1 | 11.7%
Cc1ccc(C)c(OCCC(=O)Nc2cccc(S(=O)(=O)N3CCCC3)c2)c1 | 10.7%
C#CCCOC(=O)N1C2=NC(C(=O)OC)=C(C(=O)OC)[C@@H]3N(C)c4ccc(OC)cc4[C@]23C[C@H]1C(=O)OC | -12.8%
Nc1scc(-c2ccncc2)c1Cl | 13.6%
COc1ccccc1C(=O)N/C(=C/c1ccc2c(c1)OCO2)C(=O)Nc1cccc(C(=O)O)c1 | -17.7%
Cc1ccc(N2C(=O)CC(N3CCSCC3)C2=O)c(C)c1 (stereo not given) | 0.16%
Cc1ccc(SCCN2C(=O)NC(C)(C)C2=O)cc1 | 11.2%
Cc1ccc(NC(=S)Nc2ncccc2C)c(C)c1 | 14.7%
CCCCOc1ccc(C(=O)NCC(=O)OCC(=O)c2c(N)n(C)c(=O)n(C)c2=O)cc1 | -1.27%
O=C(CN1CCN(C(=S)NC2CCCC2)CC1)Nc1ccc(Oc2ccccc2)cc1 | -1.33%

Structure (SMILES) | activation
CCCNC(=S)N1CCCC(c2nc3ccccc3[nH]2)C1 (stereo not given) | 14.2%
Cc1nc2ccccn2c(=O)c1NC(=O)c1ccc(Br)o1 | 7.36%
OCC(O)C1OCOC(C(O)CO)C1O (stereo not given) | -2.45%
O=C(NC12CC3CC(CC(C3)C1)C2)N1CCCC(CO)C1 (stereo not given) | 11.3%
COC(=O)Cn1cnc2scc(-c3ccc(C)c(C)c3)c2c1=O | 12.6%
CN(C)/C=C(\C#N)C(=O)c1cccnc1Oc1ccc(F)cc1F | 13.9%
CSc1ncccc1C(=O)OCc1ccc(Br)cc1 | 17%
COc1ccc(-c2ccc(C(=O)NC(C)C)c3occc23)c(C)c1 | 11%
COc1ccccc1N1CCC(N2CCN(CC(C)(C)C)C(CCO)C2)CC1 (stereo not given) | 15.1%
COc1cccc(-c2nc3n(n2)C(c2ccccc2Cl)C(C(N)=O)=C(C)N3)c1 (stereo not given) | 3.28%
CC1CCCN(C(C(=O)Nc2ccc(C(C)C)cc2)c2ccc3c(c2)OCO3)C1 (stereo not given) | 10.5%
COc1ccc(C2/C=C\CN(S(=O)(=O)c3cccs3)CC(=O)N2Cc2ccc(F)cc2)cc1 (stereo not given) | -11.5%
COC(C[C@@H](O)C[C@@H](O)[C@H](C)OCc1ccccc1)OC | 17.1%
O=C(Nc1cccnc1)c1cc2cc(Br)ccc2oc1=O | -7.52%
CC(=O)NC1C(Oc2ccc(C)cc2)OC2COC(c3ccco3)OC2C1O (stereo not given) | -5.49%
NC1=NC(=O)C2(COC(c3ccccc3Cl)OC2)S1 (stereo not given) | 19%
CCC(C(=O)Nc1ccc(C(C)C)cc1)c1ccccc1 (stereo not given) | 7.1%
CCCN1CNC(=S)N(CCc2ccccc2)C1 | -4.97%
COc1ccc(NC(=O)CNc2cc(S(=O)(=O)N3CCOCC3)ccc2N2CCOCC2)c(OC)c1 | 9.94%
COc1ccc(OC)c(C(=O)NC(CC(N)=O)c2ccc(N3CCC(N4CCCCC4)CC3)c([N+](=O)[O-])c2)c1 (stereo not given) | 26.1%
O=C(CCS(=O)(=O)c1ccccc1Cl)Nc1ccc(S(=O)(=O)Nc2ncccn2)cc1 | 7.81%
CCOc1ccc(S(=O)(=O)N(CC(=O)O)c2ccccc2)cc1 | 12.9%
CCOc1cc2c(Cl)ncnc2c(OCC)c1OCC | -10.2%

Structure (SMILES) | activation
COc1ccccc1NC(=O)C(CC(=O)O)Cc1cc(C)cc(C)c1 (stereo not given) | 22.4%
O=S(=O)(NC1CCCCC1N1CCN(c2ccccc2F)CC1)c1ccccc1 (stereo not given) | 19.1%
Cc1noc(NS(=O)(=O)c2ccc(NC(=O)c3oc4ccc(F)cc4c3C)cc2)c1C | 14.4%
O=C(CN(c1ccccc1)S(=O)(=O)c1ccc(Cl)cc1)Nc1ccccc1C(=O)N1CCCC1 | 8.26%
CCOc1cc(NC(=O)CCl)c(OCC)cc1NC(C)=O | 10.9%
Cc1c(Br)c([N+](=O)[O-])nn1C(C)C(=O)Nc1nccs1 (stereo not given) | 3.45%
COC(=O)c1ccccc1NC(=O)C1(S(=O)(=O)c2ccc(Cl)cc2)CC1 | -15%
Nc1nc(SCC(=O)Nc2ccc(Cl)cc2C(F)(F)F)n[nH]1 | 5.7%
O=C(c1ccc(=O)[nH]c1)N(Cc1ccco1)C1(C(=O)NC2CCCCC2)CCCCC1 | 7.15%
Cc1ccc(-c2ccc(C3=CC(=O)CC(C)(C)C3=O)cc2)cc1 | 8.88%
COC(=O)c1cccc(N(C(=O)CNC(=O)c2cccs2)C(C(=O)NCC2CCCO2)c2ccc(OC)c(OC)c2)c1 (stereo not given) | 6.05%
Cc1ccc(C)c2[nH]c(=O)c(CN(Cc3cccnc3)C(=S)NCc3ccco3)cc12 | -16.3%
C=CCn1c(COc2ccccc2F)nnc1SCC(=O)N1CC(=O)Nc2ccccc21 | 15.7%
CC(NC(=O)COc1cccnc1[N+](=O)[O-])c1ccc(Cl)cc1Cl (stereo not given) | -1.02%
COc1ccc(NC(=O)c2sc(N3CCOCC3)nc2-c2ccccc2)c(OC)c1 | 44.6% (active)
OC1CCCN(c2ncnc3c2nnn3Cc2c(F)cccc2Cl)C1 (stereo not given) | 20.4%
O=C(NC1CCCC1)C(c1ccc(N2CCOCC2)cc1)N(C(=O)c1ccco1)c1ccccc1F (stereo not given) | 4.16%
CCOc1ccccc1NC(=O)NC1CCCCCCC1 | 20%
O=C(Nc1ccc(Br)cc1)c1cccc(NC(=O)C2C3CC4OC(=O)C2C4C3)c1 (stereo not given) | 9.66%
COc1cc(OC)cc(C(=O)NNC(=O)CNC(=O)c2ccc(Br)o2)c1 | -26.2%
Cc1ccc(-c2nnc(Nc3ccc(C(=O)N(C)C)cc3)c3ccccc23)cc1S(N)(=O)=O | -6.44%
COC(=O)c1cc(S(=O)(=O)NC2CCN(Cc3ccccc3)CC2)cn1C | 3.07%
CCc1ccc(OCC(=O)NCC(c2ccc(Cl)cc2)N2CCCCC2)cc1 (stereo not given) | 11%

Structure (SMILES) | activation
O=C(/C=N/O)Nc1ccccc1 | 6.67%
CSc1ccccc1C(=O)OCC(=O)N1CCN(C(C)=O)CC1 | 15.7%
COc1ccc(S(=O)(=O)N2CN(CCc3ccc(OC)c(OC)c3)c3nc4ccccc4nc32)cc1 | 1.88%
O=C(Nc1ccccc1)c1nnsc1S(=O)(=O)c1ccc(Cl)cc1 | -4.32%
CCC(C(=O)NC1CCCC1)N(C(=O)Cn1nnc(-c2ccc(C)o2)n1)c1ccc(OC)c(OC)c1 (stereo not given) | -0.54%
O=C(NC1CC2CCCC(C1)N2C(=O)N1CCCCC1)C1CCCCC1 (stereo not given) | 7.85%
C[C@H]([C@@H](O)[C@@H](O)[C@@H](C)C(C)(C)C)[C@H]1CC[C@H]2C3CC[C@H]4C[C@H](OS(=O)(=O)O)[C@@H](OS(=O)(=O)O)C[C@]4(C)[C@H]3CC[C@]12C (stereo not given in full) | 46.3% (active)
O=C1CC(C(F)(F)C(F)(F)C(F)(F)C(F)(F)F)=Nc2ccccc2N1 | 17.5%
CCOC(=O)c1ccc(N2C(=O)CC(Sc3nc(O)c(CC)c(=O)[nH]3)C2=O)cc1 (stereo not given) | 11.8%
COc1ccc(OC)c(S(=O)(=O)N2CCCC(C(=O)NCCc3ccccc3)C2)c1 (stereo not given) | -2.03%
CCC(C)NC(=O)C1CCC(=O)N1Cc1ccc(C)cc1 (stereo not given) | 19.6%
Cc1ccc(C)c(NC(=O)c2cc(-c3cc(C)cc(C)c3O)n[nH]2)c1 | -21.6%
Cc1ccc(OC(=O)c2cncc(Br)c2)c(C)c1 | -0.46%
CCOc1ccc(NC(=S)N2CCC(N(C)CC3CCCO3)CC2)cc1 (stereo not given) | 23.7%
CCC(=O)c1ccc(OCC(=O)N(CC)CC2COc3ccccc3O2)cc1 (stereo not given) | 15.6%
CCn1nc(C)c(/C=N/NC(=O)Cc2ccc(Cl)cc2)c1C | 10.4%
O=C(CN1C(=O)c2ccc([N+](=O)[O-])cc2C1=O)Nc1nnc(C2CC2)s1 | 1.72%
COc1ccc(C)cc1N(CC(=O)N1CCCC1)S(=O)(=O)c1ccccc1 | 9.46%
COc1ccc(C(=O)N2CCC(C(=O)Nc3ccc(C)cc3)CC2)cc1 | 28.6%
NC(=O)c1ncn([C@@H]2O[C@H](CN=C3NS(=O)(=O)c4ccccc43)[C@@H](O)[C@H]2O)n1 | 12.9%
COc1ccc(O)c(C=Nc2cc(C)on2)c1 | 1.78%
